According to PubChem BioAssay:

target: Focal adhesion kinase 1 (Homo sapiens) (UniProt Q05397); experiment: PTK2 protein binding on printed compound slides – biochemical, small-molecule microarray, 635/667 nm fluorescence, BSA, DTT, primary screen (AID 1130); settings: 635 nm fluorescence, higher = more signal;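 also: composite of spot emission at 667 nm and signal to noise over triplicate slides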
Sequence (Q05397 whole entry, looked up): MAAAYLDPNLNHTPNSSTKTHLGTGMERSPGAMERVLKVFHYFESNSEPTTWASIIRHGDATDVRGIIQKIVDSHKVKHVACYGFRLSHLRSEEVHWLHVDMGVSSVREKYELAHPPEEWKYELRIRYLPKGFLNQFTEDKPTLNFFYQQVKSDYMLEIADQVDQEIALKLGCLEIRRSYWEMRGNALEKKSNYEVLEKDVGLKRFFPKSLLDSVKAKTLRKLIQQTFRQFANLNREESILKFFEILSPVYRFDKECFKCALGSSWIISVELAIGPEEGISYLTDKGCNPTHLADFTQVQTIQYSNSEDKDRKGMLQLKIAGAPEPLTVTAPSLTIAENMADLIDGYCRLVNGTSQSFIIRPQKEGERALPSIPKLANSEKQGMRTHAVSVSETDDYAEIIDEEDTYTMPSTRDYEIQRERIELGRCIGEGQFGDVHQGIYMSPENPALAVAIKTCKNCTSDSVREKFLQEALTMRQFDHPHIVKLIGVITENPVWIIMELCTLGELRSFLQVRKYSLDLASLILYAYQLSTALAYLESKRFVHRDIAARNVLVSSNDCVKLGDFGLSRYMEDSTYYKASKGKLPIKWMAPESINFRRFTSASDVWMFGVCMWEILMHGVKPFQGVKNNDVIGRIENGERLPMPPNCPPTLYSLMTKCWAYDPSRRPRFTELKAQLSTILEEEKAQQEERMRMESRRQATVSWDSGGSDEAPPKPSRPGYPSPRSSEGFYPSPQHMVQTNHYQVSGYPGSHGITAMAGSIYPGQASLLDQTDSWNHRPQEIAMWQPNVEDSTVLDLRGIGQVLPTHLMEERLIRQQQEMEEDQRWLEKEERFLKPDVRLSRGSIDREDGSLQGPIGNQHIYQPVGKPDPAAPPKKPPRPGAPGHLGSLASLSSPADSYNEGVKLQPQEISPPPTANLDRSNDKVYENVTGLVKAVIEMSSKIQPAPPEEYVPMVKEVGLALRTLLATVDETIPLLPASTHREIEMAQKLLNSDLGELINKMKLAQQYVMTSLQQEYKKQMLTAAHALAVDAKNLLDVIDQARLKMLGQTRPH

| Structure (SMILES) | composite z-score |
| --- | --- |
| COCCOC(=O)N1C(=O)[C@@]2(c3cc(C#CCC(C(=O)OC)C(=O)OC)ccc31)[C@H](c1ccccc1OCCO)N1[C@H](c3ccccc3)[C@H](c3ccccc3)OC(=O)[C@H]1[C@@H]2C(=O)N1CCN(c2ncccn2)CC1 | 0.966 |
| C=CCC(OC(C)=O)[C@@H]1[C@@H](N(Cc2ccc(-c3ccccc3)cc2)C(=O)c2cccc3ccccc23)c2cc(OCCCO)ccc2N1C(=O)c1ccc(-c2ccccc2)cc1 (stereo not given in full) | 0.0082 |
| O=C(NCCO)C1=C[C@H](Oc2ccccc2I)[C@@H](O)[C@H](N(Cc2ccco2)C(=O)Cc2ccccc2)C1 | -0.27 |
| C#C[C@H](O[Si](C#Cc1ccc(Oc2ccccc2)cc1)(C(C)C)C(C)C)c1ccccc1 | -0.6 |
| CC1CC/C=C\[C@H]2OC34C=CCN(Cc5ccccc5)C(=O)[C@H]3N(CCCO)C(=O)[C@@H]4C2C(=O)O1 (stereo not given in full) | -0.364 |
| CCOC(=O)C[C@H]1[C@H](OC(=O)c2ccc(C(=O)c3ccccc3)cc2)[C@@H](NC(=O)c2ccccc2)c2cc(OCCCO)ccc2N1C(=O)Cc1ccc(OC)cc1 | 0.0147 |
| CC(C)CNC(=O)[C@@]1(Cc2ccccc2I)c2ccccc2C(=O)N(C2CCCCC2)[C@H]1c1ccc(CO)cc1 | 0.321 |
| Cc1ccc(S[C@]2(C(=O)NCCCN(C)C)CC(=O)N(Cc3ccccc3C(F)(F)F)[C@@H]2c2ccc(CO)cc2)cc1 | -0.157 |
| C=CC[C@]1(C(=O)NCCCOC)N=C(c2ccc(OCCCO)cc2)O[C@H]1c1ccccc1CN=[N+]=[N-] | 0.932 |
| Cc1ccc(S[C@]2(C(=O)NCCCN(C)C)CC(=O)N(Cc3cc(C(F)(F)F)cc(C(F)(F)F)c3)[C@@H]2c2ccc(CO)cc2)cc1 | 0.145 |
| CCCC[C@H]1OB(O)C[C@H]2C1=C(COC)Cn1c(=O)n(-c3ccccc3)c(=O)n12 | -0.0429 |
| COc1ccc(/C=C/C=O)cc1 | -0.0113 |
| NC(=O)NCC#Cc1ccc2c(c1)[C@]1(C(=O)N2)[C@H](c2ccccc2OCCO)N2[C@H](c3ccccc3)[C@H](c3ccccc3)OC(=O)[C@H]2[C@@H]1C(=O)Nc1nc2ccccc2s1 | 0.346 |
| C=CCC(OC(C)=O)[C@@H]1[C@@H](N(Cc2ccc(-c3ccccc3)cc2)C(=O)c2ccc(-c3ccccc3)cc2)c2cc(OCCCO)ccc2N1C(=O)Cc1ccc2ccccc2c1 (stereo not given in full) | -0.0802 |
| Cc1ccc(N2C(=O)c3ccccc3[C@@H](C(=O)NC3CC3)[C@@H]2c2ccc(CO)cc2)nc1 | -1.29 |
| COCCCNC(=O)[C@@]1(C)c2ccccc2C(=O)N(C(C)C)[C@H]1c1ccc(CO)cc1 | 0.624 |
| COC(=O)[C@@]1(Cc2ccc(OC)cc2)[C@@H]2C(=CC(=O)[C@H]2CC(=O)C(=O)N2CCCC2)CN1C(=O)c1ccccc1 | 0.528 |
| C=C(COC)/C(=C/C[C@@H](OC(=O)c1ccncc1)c1ccc(CO)o1)c1cc(C(=O)OC)ccc1OC | 0.987 |

| Structure (SMILES) | composite z-score |
| --- | --- |
| NC(=O)NCC#Cc1ccc2c(c1)[C@]1(C(=O)N2)[C@H](C(=O)Nc2nc3ccccc3s2)[C@H]2C(=O)O[C@H](c3ccccc3)[C@H](c3ccccc3)N2[C@@H]1c1ccccc1OCCO | 0.997 |
| COc1ccc(C(=O)Nc2ccc(CN3C(=O)[C@]4(O[C@H](CCO)[C@@H]([Si](C)(C)c5ccc(OC)cc5)[C@@H]4C)c4ccccc43)cc2)cc1 | 0.246 |
| COc1cc2c(cc1OC)CN(C(=O)[C@@H]1[C@H]3C(=O)O[C@H](c4ccccc4)[C@H](c4ccccc4)N3[C@H](c3ccc(O)cc3)[C@@]13C(=O)Nc1ccccc13)CC2 | 0.684 |
| [N-]=[N+]=Nc1ccccc1[C@@H]1OC(c2ccc(OCCCO)cc2)=N[C@]1(CCS(=O)(=O)c1ccccc1)C(N)=O | 0.203 |
| COC(=O)[C@@]1(Cc2ccc(F)cc2)[C@H]2c3cc(C(=O)N4CCCC4)n(CCCNc4ncc(C(F)(F)F)cc4Cl)c3C[C@H]2CN1C(=O)c1ccccc1 | 0.604 |
| [N-]=[N+]=Nc1ccccc1[C@@H]1OC(c2ccc(OCCCO)cc2)=N[C@]1(Cc1ccccc1)C(=O)N1CCOCC1 | 0.142 |
| C=CCC(OC(C)=O)[C@@H]1[C@@H](N(Cc2ccc(-c3ccccc3)cc2)C(=O)Cc2ccc(OC)cc2)c2cc(OCCCO)ccc2N1C(=O)Cc1ccc2ccccc2c1 (stereo not given in full) | 0.151 |
| CC1(C)C2C=C(C(O)C3C=CC4C(=O)NC(=O)C4N3Nc3ccc(Cl)cc3Cl)C[C@@H]1C2 (stereo not given in full) | -0.167 |
| CO[C@H]1O[C@H](CO)[C@@H](OC(=O)Nc2cccc(F)c2)[C@H](OC(=O)Nc2ccccc2)[C@@H]1OC(=O)Nc1ccccc1 | 0.919 |
| COc1ccc(C(O)C2C=CC3C(=O)N(Cc4ccccc4)C(=O)C3N2n2cnnc2)cc1OCc1ccccc1 (stereo not given) | 1.23 |
| COC(=O)[C@@]1(Cc2ccc(OC)cc2)[C@H]2c3cc(C(=O)N4CCCC4)n(Cc4ccc(C)c(F)c4F)c3C[C@H]2CN1C(=O)c1ccccc1 | 1.32 |
| CC(=O)NCCCC[C@@H]1NC(=O)[C@H]2C[C@@H](C(=O)NCCCCCCNC(=O)CS)[C@@H](c3ccc(O)cc3)N2C1=O | 0.458 |
| COCCOC(=O)N1C(=O)[C@@]2(c3cc(C#CC4(O)CCCCCC4)ccc31)[C@H](c1ccc(OCCO)cc1)N1[C@H](c3ccccc3)[C@H](c3ccccc3)OC(=O)[C@H]1[C@@H]2C(=O)N1CCN(c2ncccn2)CC1 | 0.333 |
| CCCCCN1CC=CC23O[C@@H]4/C=C\CCC(C)OC(=O)C4[C@H]2C(=O)N(C(C)CO)[C@@H]3C1=O (stereo not given in full) | -0.521 |
| COc1ccc(C#Cc2ccc3c(c2)[C@]2(C(=O)N3)[C@H](C(=O)NC[C@H](O)c3ccccc3)[C@H]3C(=O)O[C@H](c4ccccc4)[C@H](c4ccccc4)N3[C@@H]2c2ccc(O)cc2)cc1 | 0.521 |
| COc1ccc(C#Cc2ccc3c(c2)[C@]2(C(=O)N3)[C@H](c3ccccc3OCCO)N3[C@H](c4ccccc4)[C@H](c4ccccc4)OC(=O)[C@H]3[C@@H]2C(=O)Nc2nc3ccccc3s2)cc1 | 0.717 |
| CN1C(=O)C2C=CC(C(O)c3ccco3)N(Nc3ccccc3)C2C1=O (stereo not given) | -0.0653 |
